# Screening data (PubChem BioAssay)
# PLCb3 inh = PLC-beta3 (human) inhibition, primary screen; Q01970; Purified PLC-beta3, fluorogenic substrate, fluorescence; inhibition, % at 12.2 µM; 370,000 tested, 0.18% active; AID 720704; in the data active = inhibition above about 11%
# PLCg1 inh = PLC-gamma1 (human) inhibition, primary screen | P19174 | purified PLC-gamma1, fluorogenic substrate, fluorescence | inhibition, % at 12.2 µM | 370,000 tested, 0.84% active | AID 720700; in the data active = inhibition above about 9.5%
# proKLK7 act = activates the human kallikrein-7 zymogen; activation, % at 7 µM; AID 652039; P49862; 370,000 tested, 0.9% active; purified proKLK7, EDANS-DABCYL substrate fluorescence; 100% is mature enzyme control, 0% vehicle;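 active = activation above the mean of all tested compounds plus 3 SD, computed per campaign excluding outliers beyond control limits, cut at about 13% in these data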
# Target sequence (P49862 whole entry, looked up): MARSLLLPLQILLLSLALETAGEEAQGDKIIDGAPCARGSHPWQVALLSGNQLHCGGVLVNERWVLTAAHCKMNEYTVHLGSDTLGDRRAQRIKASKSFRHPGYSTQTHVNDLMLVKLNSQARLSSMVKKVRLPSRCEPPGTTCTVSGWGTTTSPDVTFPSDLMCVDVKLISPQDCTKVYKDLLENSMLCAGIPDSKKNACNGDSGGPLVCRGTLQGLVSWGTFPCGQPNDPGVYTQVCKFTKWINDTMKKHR
# ADAM10 inh = inhibitors of human ADAM10. recombinant ADAM10, EDANS/DABCYL FRET peptide cleavage, 3 h. inhibition, % at 7 µM. 370,000 tested, 0.62% active;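 active = inhibition above a per-campaign cutoff equal to the mean of compounds falling between control-based bounds plus 3 SD, cut at about 20% in these data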
# ADAM17 inh = inhibits human ADAM17; P78536; recombinant ADAM17, EDANS/DABCYL FRET peptide cleavage; inhibition, % at 6.95 µM; 370,000 tested, 0.83% active;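 active = inhibition above the mean of compounds lying between control limits plus 3 SD, set per campaign, cut at about 8.5% in these data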
# Hits are given with their value; - = inactive; . = no result shown. In the library only some 2.9% were active in any assay of this set; here they are far more common.
SMILES,PLCb3 inh,PLCg1 inh,proKLK7 act,ADAM10 inh,ADAM17 inh
CC(c1ccccc1)n1cc(C(=O)N2CCCN(Cc3ccccc3)CC2)nn1 (stereo not drawn),-,-,-,-,-
COc1ccc(CN2C[C@@]3(O)CC[C@@H](O)[C@@H](OC)[C@@H]3[C@@]2(C)[C@H](O)CC=C(C)C)cc1,-,-,-,-,-
Fc1ccc(-c2ccnc3nc(N4CCOCC4)nn23)cc1,-,-,22,-,-
Cn1cnc(C(=O)NCc2ccc(CNC(=O)OC(C)(C)C)cc2)c1C(=O)NCc1ccc(CNC(=O)OC(C)(C)C)cc1,-,-,-,21,11
O=S1(=O)C=CCN1Cc1cn(Cc2cccc(Cl)c2)nn1,-,-,-,-,-
CC1CCN(CCCn2c(=S)[nH]c3ccc(N4CCOCC4)cc3c2=O)CC1,-,-,53,-,-
COc1ccc(NC(=O)C(OC(=O)CNC(=O)c2ccccc2)c2ccccc2)cc1F (stereo not drawn),-,-,.,-,-
COC1=C(Br)C(=O)c2nc(C)ccc2C1=O,-,15,-,-,-
CC(=O)Nc1sc(C)c(C)c1C(=O)OCC(=O)NCc1ccccc1,-,-,-,-,-
O=C(Nc1ccccc1)OCCN1CCCC12CCC(c1ccccc1)CC2 (stereo not drawn),-,-,.,-,-
O=C(NCc1cccs1)c1cc(-c2ccccc2)nc2ccccc12,-,-,-,-,-
COc1ccc(S[C@]2(C(=O)NCCCN(C)C)CC(=O)N[C@@H]2c2ccc(OC)cc2)cc1,-,-,-,-,-
CC(C)C[C@H](NC(=O)c1nc[nH]c1C(=O)N[C@@H](CC(C)C)C(=O)OC(C)(C)C)C(=O)OC(C)(C)C,-,-,-,-,9.5
CCCCc1ccc2nc(NC(=O)c3cccs3)sc2c1,-,-,.,-,-
C[C@H](NC(=O)c1[nH]cnc1C(=O)Nc1ccc(CNC(=O)OC(C)(C)C)cc1)C(=O)OC(C)(C)C,-,-,-,22,11
COC(=O)C1(C(=O)OC)NOC2C(=O)N(c3ccc(Cl)cc3Cl)C(=O)C21 (stereo not drawn),-,-,-,-,11
CC1(C(=O)Nc2cccc3cccnc23)CCN1Cc1ccc(-c2ccccc2)o1 (stereo not drawn),-,-,-,-,-
CCOC(=O)c1c(NC(=S)Nc2ccccc2)sc2c1CCN(CC)C2,-,-,75,-,-
Cc1onc(-c2ccccc2)c1C(=O)Nc1ccccc1N1CCOCC1,-,13,-,-,-
O=C(NC(=S)Nc1cccc2cc(O)ccc12)c1ccccc1Br,-,-,-,-,-
O=C1c2ccccc2NC(c2ccccn2)N1c1ccc(Cl)cc1 (stereo not drawn),-,-,-,-,-
COc1ccc(Cn2cc(CN3[C@@H](Cc4ccccc4)COc4cc(Br)ccc4S3(=O)=O)nn2)cc1,-,-,-,-,-
O=c1[nH]c(=S)[nH]c2c1C(c1ccc(Br)cc1)c1c([nH]c(=S)[nH]c1=O)O2,-,24,-,-,-
Cc1cc(C)c2sc(NNC(=O)c3ccc(S(=O)(=O)N4CCc5ccccc5C4)cc3)nc2c1,-,-,-,-,11
Cc1ccc(NC(=S)NNC(=O)c2c(Cl)c(C)nn2C)cc1,-,-,-,-,-
SMILES,PLCb3 inh,PLCg1 inh,proKLK7 act,ADAM10 inh,ADAM17 inh
CCOC(=O)CCCNC(=O)COC(=O)c1cc(C)cc(C)c1,-,-,-,-,-
CCN(CC)c1ccc(N=Nc2ncn[nH]2)cc1,12,-,-,-,-
O=C(C1=C[C@H](c2csc3ccccc23)C[C@H](OCc2ccc(CO)cc2)O1)N1CCN(Cc2ccc3c(c2)OCO3)CC1,-,-,-,21,-
Cc1cnn(C(=S)NCc2ccc(Cl)cc2)c1,-,13,-,-,-
C[C@]12c3[nH]c4cc(-c5ccco5)ccc4c3CCN1C(=O)[C@@H](CC(=O)NCCc1ccccn1)C[C@@H]2C(=O)N1CCCCC1,-,-,178,-,-
COc1ccc(-c2cc(C(F)F)n3ncc(C(=O)N4CCN5CCCC5C4)c3n2)cc1 (stereo not drawn),-,-,24,-,-
Cc1ccc([C@@H]2CC(=O)[C@@H]3CN(S(=O)(=O)c4ccc(C)cc4)[C@H](c4ccccc4F)C[C@@H]3N2S(=O)(=O)c2ccc(C)cc2)cc1,-,-,-,-,-
CCOC(=O)COc1ccc(/C=C/[N+](=O)[O-])c(OCC(=O)OCC)c1,-,-,-,-,9.1
C[C@H](O)[C@@H]1CN2CCc3c([nH]c4c(-c5ccccc5)cccc34)[C@@H]2C[C@@H]1N(C)C(=S)NCCc1ccccc1,-,-,-,-,-
CCc1c(C)nc(SCC(N)=O)c(C#N)c1C,-,-,-,-,-
CN(CCOC(=O)c1cc2ccccc2o1)C1CN(Cc2cn(Cc3ccccc3Cl)nn2)S(=O)(=O)C1 (stereo not drawn),-,-,-,-,-
CCc1c(C)nc(SCC(=O)N2CC(C)OC(C)C2)[nH]c1=O (stereo not drawn),-,-,-,-,-
CCOC(=O)C1CCN(S(=O)(=O)c2c(C)[nH]c(C)c2C(=O)N2CCCCC2)CC1,-,-,-,-,-
CC1CCN(CC(=O)N2c3ccccc3CC2C)CC1 (stereo not drawn),-,-,-,-,-
Cc1cc(C)c(C#N)c(SCC(=O)C(C)(C)C)n1,-,-,-,-,-
O=c1[nH][nH]c2c1[C@@H](c1ccc(F)cc1)O[C@H](CCc1ccccc1)C2,-,-,-,-,-
CC1(C)CC2CC(C)(CN2C(=O)COC(=O)c2ccccc2C(F)(F)F)C1 (stereo not drawn),-,12,-,-,-
O=C(O)C1=NN(c2cc(Cl)c(S(=O)(=O)O)cc2Cl)C(=O)C1,-,15,-,-,-
S=C(NCCCCN(Cc1ccc(Cl)cc1)c1ccc(Br)cn1)NCCCc1cnc[nH]1,-,10,-,-,-
CO[C@@H]1CN(C)C(=O)c2ccc(NC(=O)c3ccccc3F)cc2OC[C@@H](C)N(CC2CCOCC2)C[C@@H]1C,11,-,-,-,-
O=C1CC(SC(=S)C2CCCC2=O)C(=O)N1 (stereo not drawn),-,12,-,-,-
COc1ccc(C(=O)NCc2ccc(C)cc2)cc1S(=O)(=O)N1CCCc2ccccc21,-,-,-,-,18
CSCCC(C(=O)Nc1c(C)cccc1C)n1c(COc2ccc(C)cc2)nc2ccccc21 (stereo not drawn),-,-,-,-,-
CC[C@@H](CCCCCCCn1ccc2ccccc21)CCC(=O)N(c1ccccc1)c1ccccc1,-,-,-,-,-
COc1ccc(NC(=O)c2cnc3sccn3c2=O)cc1,-,-,-,-,-
